Compounds with a hit are over-represented: about 11% of the library has one in this group of screens.
Pf growth 48h = inhibits P. falciparum growth in the first generation, 48 h | P. falciparum luciferase growth in erythrocytes, 48 h | Potency, µM (series often up to 28.7 µM), for inactives: top-dose activity change, negative = inhibition, most hits filed as inhibitors | 310,000 tested, 5.9% active; further: on the % scale 0 is the no-effect control and ±100 the full control effect
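Luciferase-expressing P. falciparum in infected erythrocytes (2% hematocrit, 0.1% parasitemia final) in RPMI 1640/0.5% Albumax were exposed to compound for 48 hours at 37 C, 5% CO2; growth read as luminescence.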
NS1 function inh = influenza NS1 inhibition | Potency, µM (highest dose often 46.1 µM), for inactives: at the top dose activity, positive = more growth | 270,000 tested, 0.4% active; calls by dose curve; further: actives are rising curves; nearly all actives have a fitted effect of over 50% in size
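Compounds were scored for reversing the slow growth caused by influenza A NS1 in S. cerevisiae, measured by optical density at 600 nm. Assay medium contained 2% galactose at pH 6.0; NS1-free yeast of the same strain were the positive control.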
Pf growth 96h = P. falciparum growth inhibition at 96 hour, primary screen for plastid delayed-death inhibitors; 320,000 tested, 6.9% active; Potency, µM (doses to about 28.7 µM), for the others: at the top dose activity change, negative = inhibition, hits mostly inhibitors; P. falciparum luciferase reporter growth, 96 h; AID 504834; further: on the % scale 0 is the no-effect control and ±100 the full control effect
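Two-generation exposure (96 h) targets delayed-death phenotype. Reporter parasites carrying integrated firefly luciferase, in red cells at 2% hematocrit and 0.05% parasitemia final, kept at 37 C, 5% CO2; luminescence loss indicates inhibition.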
HCV inhibitor = inhibitors of hepatitis C virus infection; Huh7.5.1 HCVcc-Cre infection, luciferase reporter, 44 h; Potency, µM (top dose mostly 41.8 µM), inactives show top-dose activity change, negative = inhibition, most hits filed as inhibitors; 340,000 tested, 3.4% active; AID 651820; further: on the % scale 0 is the no-effect control and ±100 the full control effect
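A cell-based infection assay in which seeded cells (1,000 per well) receive test compound after 4 h, are inoculated with HCVcc-Cre at approximately 0.5 moi, and are incubated 44 h before luminescence detection.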
VACV mCherry inh = inhibitors of vaccinia virus infection (mCherry reporter signal); Vaccinia virus mCherry reporter infection, fluorescence; Potency, µM (series often up to 36.5 µM), for inactives: at the top dose activity change, negative = inhibition, actives largely listed as inhibitors; 310,000 tested, 0.63% active; calls by dose curve; tested in A549 cells; further: on the % scale 0 is the no-effect control and ±100 the full control effect; nearly all actives have a fitted effect of over 35% in size
Vaccinia Venus = vaccinia inhibition (Venus reporter); Vaccinia virus Venus reporter expression, fluorescence; Potency, µM (titrated, usually from 36.5 µM), inactives show at the top dose activity change, negative = inhibition, most hits filed as inhibitors; 330,000 tested, 0.46% active; calls by dose curve; tested in A549 cells; further: on the % scale 0 is the no-effect control and ±100 the full control effect; nearly all actives have a fitted effect of over 30% in size
Numbers without * were called inactive; i = inactive; ? = inconclusive; · = no result shown; [ ] = another dose, or the depositor's remark. Unless noted, the call rests on the fitted dose curve; in most records, active means well fitted inhibition curve with a large enough effect; inconclusive means small, poorly fitted or top-dose-only effect, or another doubt; inactive means no such curve, though single readings can be large or run the other way. Potency means the concentration at half of the fitted maximal effect.

SMILES	Pf growth 48h	NS1 function inh	Pf growth 96h	HCV inhibitor	VACV mCherry inh	Vaccinia Venus
Cc1ccccc1Nc1nc(N)nc(CSc2ccc(F)cc2)n1	i	·	299.0%	-9.0%	·	·
Cc1cccc(C)c1OCC(=O)NC1CC1	2.94µM*	2.1%	2.5%	17.5%	·	·
Cc1ccc(S(=O)(=O)N2c3ccccc3OCC2c2ccccc2)cc1 (stereo not drawn)	2.62µM*	12.3%	?	35.5µM*	·	·
CCNC(=O)Cc1ccc(S(=O)(=O)N2CCOCC2)s1	?	·	-61.0%	-23.5%	·	·
Cc1cc(C)nc(SCc2nnc(SCC(=O)N3CCCc4ccccc43)n2C)n1	?	-5.4%	122.8%	11.2µM*	-5.1%	0.3%
O=C(CCc1ccc(Oc2cc([N+](=O)[O-])cc([N+](=O)[O-])c2)cc1)N1CCCCC1	11.7µM*	-1.4%	?	?	-3.1%	-16.1%
C=CCN1C(=O)/C(=C\c2ccc(OC(=O)c3ccco3)c(OC)c2)SC1=S	-25.5%	·	?	-14.6%	237.2%	i
CN(C)CCNC(=O)C1Cc2c(-c3ccccc3Oc3ccccc3)ccnc2O1 (stereo not drawn)	·	·	·	·	-7.2%	-24.5%
CC(C)n1c(SCC(=O)Nc2ccccc2)nc2c1c(=O)n(C)c(=O)n2C	11.7µM*	0.5%	?	?	·	-15.3%
CCN(CC)c1ccc(S(=O)(=O)N2CCOCC2)cc1NC(=O)COC(=O)/C=C/c1ccco1	·	·	·	-21.7%	·	·
Cc1nc(-c2ccc(F)cc2)c(CC(=O)N(C)CC(=O)Nc2ccc(Br)cc2C)s1	5.22µM*	·	?	?	-14.4%	-7.7%
C[C@@]12CC(=O)NC1N(C(=O)c1cccc(C(F)(F)F)c1)C(c1ccccc1O)C2 (stereo partly drawn)	-9.4%	11.9%	·	5.5%	-7.3%	-15.5%
Cc1nc2ccccc2n1C1CCN(CC(=O)NCc2ccc(F)cc2)CC1	?	-8.9%	5.86µM*	-5.3%	-21.2%	-16.1%
COCCN1CCN(Cc2nc(C3(c4ccc(C)cc4)CCCC3)no2)CC1	38.7%	0.7%	10.4µM*	-5.6%	i	-10.9%
Cc1ccc(NC(=O)c2cccc(-n3cnnn3)c2)cc1Cl	9.28µM*	·	?	-23.4%	·	·
Cc1ccc(S(=O)(=O)N2CCN(c3ccccc3)CC2)cc1C(N)=O	-18.7%[5.75 µM]	·	13.1µM*	4.6%	i	-2.9%
COc1cc(/C=N/NC(N)=S)ccc1OCc1ccc(C)cc1	?	19.2%	?	?	11.2µM*	?
CC1C/C(=C/c2ccco2)C(=O)/C(=C/c2ccco2)C1 (stereo not drawn)	50.1%	-10.2%	8.28µM*	1.4%[0.335 µM]	·	·
CCc1nc(SCC(=O)N2CCCc3ccccc32)c2oc3ccccc3c2n1	?	4.9%	?	11.2µM*	·	·
CCN(CC)c1ccc(/C=N/N2CCN(Cc3ccc(C)cc3C)CC2)c(O)c1	-9.0%	-9.5%	6.4%	6.2%	-11.7%	-7.3%
C/C(=N\NC(=S)NC1CCCCC1)c1c(F)cccc1F	-15.5%	·	10.4µM*	?	-2.5%	-14.7%
COC(=O)c1sc(N)c(C(=O)OC)c1COC(=O)c1c(C)noc1C	?	1.4%	?	?	·	·
Cc1ccc(CSc2nc3c(c(=O)[nH]c(=O)n3C)n2CCC(C)C)cc1	·	4.7%	2.94µM*	?	?	?
CN1C/C(=C/c2ccncc2)C(=O)/C(=C/c2ccncc2)C1	2.62µM*	-14.5%	?	16.3%	-2.3%	6.6%
O=C(Nc1nc(-c2ccccn2)cs1)c1cccc(-n2cnnn2)c1	1.17µM*	-6.5%	0.928µM*	?	·	·
SMILES	Pf growth 48h	NS1 function inh	Pf growth 96h	HCV inhibitor	VACV mCherry inh	Vaccinia Venus
Cc1ccc(CNS(=O)(=O)c2ccc(C(C)(C)C)cc2)n1C	-15.0%	-39.1%	·	0.3%	-15.6%	-1.4%
COc1ccc(CN(C)C(C)C(=O)Nc2ccc([N+](=O)[O-])cc2Cl)cc1OC (stereo not drawn)	?	-13.8%	11.7µM*	?	?	-21.5%
C/C(=N/Nc1nc(C)cc(-c2ccccc2)n1)c1ccco1	-26.8%	0.3%	·	?	?	-17.9%
CCOc1ccc(-c2cc3nc(C4CCN(C(=O)OC(C)(C)C)CC4)c(C(=O)Nc4ccc(C)c(F)c4)cn3n2)cc1	·	·	·	·	-8.4%	-11.9%
COc1ccc(CNS(=O)(=O)c2cnc(N)nc2)c(OC)c1	·	·	·	·	-10.9%	-5.2%
Cc1cccc(Nc2nc(C)nc3c2oc2ccccc23)c1	?	-6.7%	?	12.6µM*	·	·
CCCn1c(=O)n(N)c2ccccc21	-2.0%	16.5%	18.2%	6.8%	-11.4%	-5.7%
O=C(COc1ccc(Cl)cc1Cl)NCCCCc1ccccc1	30.4%	-78.6%	44.4%	0.3%	·	·
CCCS(=O)(=O)c1nc(S(=O)(=O)c2ccc(C)cc2)c(NCCCN2CCCC2=O)s1	-15.7%	-4.4%	9.28µM*	?	-14.9%	-7.3%
N[C@H](Cc1cnc[nH]1)C(=O)O	·	·	·	·	-4.0%	-8.2%
CCCSc1nnc(NC(=O)Nc2ccc(F)cc2)s1	?	-17.3%	0.0%	?	·	7.94µM*
CCc1nc(Nc2cccc(O)c2)c2oc3ccccc3c2n1	?	-1.7%	?	?	·	·
COc1cc2ncnc(NCc3ccccc3C)c2cc1OC	14.7µM*	-1.6%	13.1µM*	-14.3%	·	-25.0%
N#Cc1cccc2c1-c1ccccc1/C2=N/NC(N)=S	-6.1%[0.00184 µM]	6.4%	?	12.6µM*	?	?
COC(=O)c1[nH]c2ccccc2c1NC(=O)c1ccccc1[N+](=O)[O-]	12.0%	9.5%	32.6%	-1.2%	-10.7%	-6.2%
COc1ccccc1NC(=S)NC(NC(=O)C(C)C)C(Cl)(Cl)Cl (stereo not drawn)	7.38µM*	0.6%	12.0%	18.3%	-12.0%	2.1%
Cc1ccnc(SCCn2c(N3CCN(c4ccccc4)CC3)nc3c2c(=O)[nH]c(=O)n3C)n1	·	-7.0%	4.65µM*	0.3%	i	-1.0%
CCc1ccc(OCC(=O)N2c3ccccc3CCc3ccccc32)cc1	9.28µM*	1.9%	i	-9.7%	?	?
O=C(c1ccc(F)cc1)C(CN1CCOCC1)c1ccccc1 (stereo not drawn)	?	-50.4%	?	11.2µM*	14.1µM*	12.6µM*
COc1ccc(CNC(=O)c2sc(=O)n(Cc3ccc(S(=O)(=O)N(C)C)cc3)c2C)cc1	·	·	·	·	-18.0%	-11.5%
CCCCOc1ccc(-c2cnc3ccccc3n2)cc1	204.5%	-3.4%	?	16.0%	-9.7%	-5.8%
